Laboratory results from the supplement of paper PMC11172423.

system: Madurella mycetomatis MM55; test: growth relative to untreated control; higher = less inhibition, active = 20 or less; conditions: 25 µM
Experimental: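 Hyphal fragments of M. mycetomatis MM55 or F. senegalensis CBS197.79 in RPMI 1640/MOPS were exposed to each MMV COVID Box or Global Health Priority Box compound at 100 or 25 µM for 7 days at 37 °C. Viability was read with MTS (490 nm, M. mycetomatis) or resazurin (600 nm, F. senegalensis), background-corrected with a medium-only control and expressed as % growth relative to the untreated growth control. Inhibition of more than 80% was taken as growth inhibition.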

Compound	growth
COP(=S)(OC)Oc1ccc(Sc2ccc(OP(=S)(OC)OC)cc2)cc1	118% (inactive)
CNC(=O)Oc1cccc2ccccc12	95.8% (inactive)
CN1C(=O)C(C(=O)Nc2ccc(Cl)c(Cl)c2)C(=O)N(C)C1=O	56% (inactive)
CNC(=O)O/N=C(/C)SC	112% (inactive)
CNC(=O)Oc1ccccc1OC(C)C	120% (inactive)
CN(C)[C@@H]1C(=O)C(C(N)=O)=C(O)[C@@]2(O)C(O)=C3C(=O)c4c(O)cccc4[C@@](C)(O)[C@H]3C[C@@H]12	102% (inactive)
Clc1ccc(C(OCCN2CCCCC2)c2ccccc2)cc1 (stereo not given)	120% (inactive)
CNC(=O)c1cc(Cl)cc(C)c1NC(=O)c1cc(Br)nn1-c1ncccc1Cl	81.9% (inactive)
CCOP(=S)(OCC)Oc1cc(C)nc(C(C)C)n1	108% (inactive)
C=C(C)[C@H]1Cc2c(ccc3c2O[C@@H]2COc4cc(OC)c(OC)cc4[C@@H]2C3=O)O1	7.57% (active)
COc1cc(/C=N/c2c(SC(F)(F)F)c(C#N)nn2-c2c(Cl)cc(C(F)(F)F)cc2Cl)ccc1O	21% (inactive)
O=[N+]([O-])/C=C1\NCCCS1	94% (inactive)
N#CCNC(=O)c1cnccc1C(F)(F)F	109% (inactive)
CNCCn1c(Nc2cc(Cl)cc(C(F)(F)F)c2)nc2cnc(NC3CC(F)(F)C3)cc21	22.2% (inactive)
CC(c1ccc(C(F)(F)F)nc1)S(C)(=O)=NC#N (stereo not given)	71.6% (inactive)
COc1ccc(CCN2CCC(Nc3nc4ccccc4n3Cc3ccc(F)cc3)CC2)cc1	3.51% (active)
CN1C2CCC1CC(C#N)C2 (stereo not given)	85.6% (inactive)
ClC1=C(Cl)[C@@]2(Cl)[C@H]3C[C@@H](Cl)[C@H](Cl)[C@H]3[C@@]1(Cl)C2(Cl)Cl	104% (inactive)
CC1(C)C(C=C(Cl)Cl)C1C(=O)OCc1cccc(Oc2ccccc2)c1 (stereo not given)	78.1% (inactive)
CCN(Cc1ccc(Cl)nc1)/C(=C/[N+](=O)[O-])NC	86.9% (inactive)

same assay, conditions: 100 µM

Compound	growth
COP(=S)(OC)Oc1ccc(Sc2ccc(OP(=S)(OC)OC)cc2)cc1	118% (inactive)
CNC(=O)Oc1cccc2ccccc12	85.3% (inactive)
CN1C(=O)C(C(=O)Nc2ccc(Cl)c(Cl)c2)C(=O)N(C)C1=O	10.4% (active)
CNC(=O)O/N=C(/C)SC	137% (inactive)
CNC(=O)Oc1ccccc1OC(C)C	129% (inactive)
CN(C)[C@@H]1C(=O)C(C(N)=O)=C(O)[C@@]2(O)C(O)=C3C(=O)c4c(O)cccc4[C@@](C)(O)[C@H]3C[C@@H]12	82.5% (inactive)
Clc1ccc(C(OCCN2CCCCC2)c2ccccc2)cc1 (stereo not given)	4.6% (active)
CNC(=O)c1cc(Cl)cc(C)c1NC(=O)c1cc(Br)nn1-c1ncccc1Cl	57% (inactive)
CCOP(=S)(OCC)Oc1cc(C)nc(C(C)C)n1	135% (inactive)
C=C(C)[C@H]1Cc2c(ccc3c2O[C@@H]2COc4cc(OC)c(OC)cc4[C@@H]2C3=O)O1	9.11% (active)
COc1cc(/C=N/c2c(SC(F)(F)F)c(C#N)nn2-c2c(Cl)cc(C(F)(F)F)cc2Cl)ccc1O	53.9% (inactive)
O=[N+]([O-])/C=C1\NCCCS1	122% (inactive)
N#CCNC(=O)c1cnccc1C(F)(F)F	142% (inactive)
CNCCn1c(Nc2cc(Cl)cc(C(F)(F)F)c2)nc2cnc(NC3CC(F)(F)C3)cc21	6.62% (active)
CC(c1ccc(C(F)(F)F)nc1)S(C)(=O)=NC#N (stereo not given)	173% (inactive)
COc1ccc(CCN2CCC(Nc3nc4ccccc4n3Cc3ccc(F)cc3)CC2)cc1	4.43% (active)
CN1C2CCC1CC(C#N)C2 (stereo not given)	117% (inactive)
ClC1=C(Cl)[C@@]2(Cl)[C@H]3C[C@@H](Cl)[C@H](Cl)[C@H]3[C@@]1(Cl)C2(Cl)Cl	130% (inactive)
CC1(C)C(C=C(Cl)Cl)C1C(=O)OCc1cccc(Oc2ccccc2)c1 (stereo not given)	151% (inactive)
CCN(Cc1ccc(Cl)nc1)/C(=C/[N+](=O)[O-])NC	132% (inactive)
